# The supplement of paper PMC6411743
# ± gives the standard deviation of the averaged measurements. Of roughly 5,400 targets only a part is listed; those with the largest changes were picked by preference.
# Compound: Nc1nc2c(ncn2[C@@H]2O[C@H](COP(=O)(O)OP(=O)(O)OP(=O)(O)O)[C@@H](O)[C@H]2O)c(=O)[nH]1 [guanosine triphosphate]
# Test: NP40-soluble protein abundance relative to vehicle (solubility fold change) (ratio); higher = more soluble protein in presence of GTP
# Protocol: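 Solubility proteome profiling in Jurkat crude lysate. Lysate was treated with Mg-GTP (0.1-10 mM) for 10 min at room temperature and 3 min at 37 °C, then solubilised with 0.8% NP40 and benzonase, followed by ultracentrifugation. Proteins were quantified by TMT10 LC-MS/MS; the value is the NP40-soluble abundance relative to the NP40-processed vehicle, from 3 independent experiments.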
# UniProt P06239, sequence (P06239 whole entry, looked up): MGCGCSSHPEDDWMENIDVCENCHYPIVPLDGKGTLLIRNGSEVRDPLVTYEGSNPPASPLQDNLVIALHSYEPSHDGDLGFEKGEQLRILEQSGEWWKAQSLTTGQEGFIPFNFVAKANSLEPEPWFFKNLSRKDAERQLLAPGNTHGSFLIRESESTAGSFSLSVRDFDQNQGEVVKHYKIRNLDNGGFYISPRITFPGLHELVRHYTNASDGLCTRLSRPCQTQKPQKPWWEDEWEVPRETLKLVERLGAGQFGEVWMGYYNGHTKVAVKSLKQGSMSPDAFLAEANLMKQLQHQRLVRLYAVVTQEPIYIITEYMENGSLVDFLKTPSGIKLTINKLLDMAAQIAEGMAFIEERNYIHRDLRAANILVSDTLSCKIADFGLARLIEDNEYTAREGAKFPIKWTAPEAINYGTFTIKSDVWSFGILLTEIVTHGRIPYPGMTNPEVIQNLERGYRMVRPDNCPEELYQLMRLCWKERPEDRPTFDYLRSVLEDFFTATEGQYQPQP
# UniProt O15260, sequence (O15260 whole entry, one chain of several): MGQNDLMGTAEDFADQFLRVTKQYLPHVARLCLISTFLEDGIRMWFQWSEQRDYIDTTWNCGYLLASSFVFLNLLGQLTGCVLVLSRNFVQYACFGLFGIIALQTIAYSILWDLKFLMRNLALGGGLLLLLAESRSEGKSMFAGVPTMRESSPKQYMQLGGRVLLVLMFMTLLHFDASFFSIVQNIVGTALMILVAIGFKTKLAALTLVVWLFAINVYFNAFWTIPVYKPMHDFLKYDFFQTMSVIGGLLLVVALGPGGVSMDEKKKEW
# UniProt P20339, sequence (P20339 whole entry): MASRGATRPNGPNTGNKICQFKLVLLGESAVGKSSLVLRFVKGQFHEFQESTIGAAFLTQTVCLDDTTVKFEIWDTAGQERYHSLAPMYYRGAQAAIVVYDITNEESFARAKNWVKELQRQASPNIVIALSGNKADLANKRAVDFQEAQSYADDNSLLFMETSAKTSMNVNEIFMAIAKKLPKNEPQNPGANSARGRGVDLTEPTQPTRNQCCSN
# UniProt P50897, sequence (P50897 whole entry): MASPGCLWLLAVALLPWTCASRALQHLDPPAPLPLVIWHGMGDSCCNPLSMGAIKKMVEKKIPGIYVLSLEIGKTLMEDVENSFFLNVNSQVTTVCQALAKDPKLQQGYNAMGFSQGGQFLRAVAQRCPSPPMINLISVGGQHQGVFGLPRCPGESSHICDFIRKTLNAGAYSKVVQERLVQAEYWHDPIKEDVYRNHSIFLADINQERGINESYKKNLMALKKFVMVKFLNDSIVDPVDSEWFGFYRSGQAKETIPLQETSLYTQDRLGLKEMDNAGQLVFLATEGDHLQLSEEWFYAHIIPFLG
# UniProt O60216, sequence (O60216 whole entry): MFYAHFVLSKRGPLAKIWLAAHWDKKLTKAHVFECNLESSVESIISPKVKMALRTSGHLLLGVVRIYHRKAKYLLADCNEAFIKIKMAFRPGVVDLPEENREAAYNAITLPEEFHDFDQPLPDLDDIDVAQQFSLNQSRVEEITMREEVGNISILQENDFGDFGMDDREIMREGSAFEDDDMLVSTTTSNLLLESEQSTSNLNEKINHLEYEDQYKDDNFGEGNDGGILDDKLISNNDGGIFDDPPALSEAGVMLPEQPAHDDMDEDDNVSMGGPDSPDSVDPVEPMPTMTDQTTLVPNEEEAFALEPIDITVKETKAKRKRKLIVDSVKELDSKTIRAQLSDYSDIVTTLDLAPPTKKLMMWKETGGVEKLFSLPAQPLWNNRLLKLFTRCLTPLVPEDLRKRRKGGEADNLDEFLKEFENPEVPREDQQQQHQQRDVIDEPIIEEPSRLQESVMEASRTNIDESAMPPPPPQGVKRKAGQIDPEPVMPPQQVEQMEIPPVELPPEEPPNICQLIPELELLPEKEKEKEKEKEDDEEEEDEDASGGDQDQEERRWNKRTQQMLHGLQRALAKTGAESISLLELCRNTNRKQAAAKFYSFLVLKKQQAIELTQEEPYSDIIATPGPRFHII
target,measurement,setting,value
UniProt P06239|P06239-3,NP40-soluble protein abundance,concentration: 0.1mM,1.013 ± 0.0087
same,NP40-soluble protein abundance,concentration: 0.5mM,1.04 ± 0.034
same,NP40-soluble protein abundance,concentration: 1mM,0.994 ± 0.022
same,NP40-soluble protein abundance,concentration: 2mM,1 ± 0.032
same,NP40-soluble protein abundance,concentration: 4mM,1 ± 0.023
same,NP40-soluble protein abundance,concentration: 6mM,0.963 ± 0.015
same,NP40-soluble protein abundance,concentration: 8mM,0.929 ± 0.026
same,NP40-soluble protein abundance,concentration: 10mM,0.919 ± 0.039
UniProt O15260|O15260-2|Q5T8U5,NP40-soluble protein abundance,concentration: 0.1mM,1.13 ± 0.021
same,NP40-soluble protein abundance,concentration: 0.5mM,1.03 ± 0.05
same,NP40-soluble protein abundance,concentration: 1mM,1.05 ± 0.022
same,NP40-soluble protein abundance,concentration: 2mM,1.01 ± 0.07
same,NP40-soluble protein abundance,concentration: 4mM,1.04 ± 0.074
same,NP40-soluble protein abundance,concentration: 6mM,0.956 ± 0.055
same,NP40-soluble protein abundance,concentration: 8mM,1.03 ± 0.044
same,NP40-soluble protein abundance,concentration: 10mM,0.953 ± 0.03
UniProt P20339|P20339-2,NP40-soluble protein abundance,concentration: 0.1mM,0.999 ± 0.016
same,NP40-soluble protein abundance,concentration: 0.5mM,1.08 ± 0.04
same,NP40-soluble protein abundance,concentration: 1mM,0.875 ± 0.057
same,NP40-soluble protein abundance,concentration: 2mM,0.937 ± 0.059
same,NP40-soluble protein abundance,concentration: 4mM,0.865 ± 0.034
same,NP40-soluble protein abundance,concentration: 6mM,0.85 ± 0.024
same,NP40-soluble protein abundance,concentration: 8mM,0.82 ± 0.13
same,NP40-soluble protein abundance,concentration: 10mM,0.828 ± 0.14
RAD21 (UniProt O60216),NP40-soluble protein abundance,concentration: 0.1mM,0.975 ± 0.037
same,NP40-soluble protein abundance,concentration: 0.5mM,0.991 ± 0.03
same,NP40-soluble protein abundance,concentration: 1mM,1.06 ± 0.023
same,NP40-soluble protein abundance,concentration: 2mM,1.07 ± 0.044
same,NP40-soluble protein abundance,concentration: 4mM,1.09 ± 0.028
same,NP40-soluble protein abundance,concentration: 6mM,1.07 ± 0.038
same,NP40-soluble protein abundance,concentration: 8mM,1.11 ± 0.062
same,NP40-soluble protein abundance,concentration: 10mM,1.12 ± 0.092
PPT1 (UniProt P50897),NP40-soluble protein abundance,concentration: 0.1mM,0.888 ± 0.06
same,NP40-soluble protein abundance,concentration: 0.5mM,0.859 ± 0.12
same,NP40-soluble protein abundance,concentration: 1mM,0.968 ± 0.083
same,NP40-soluble protein abundance,concentration: 2mM,0.872 ± 0.12
same,NP40-soluble protein abundance,concentration: 4mM,0.873 ± 0.068
same,NP40-soluble protein abundance,concentration: 6mM,0.887 ± 0.11
same,NP40-soluble protein abundance,concentration: 8mM,0.876 ± 0.059
same,NP40-soluble protein abundance,concentration: 10mM,0.861 ± 0.099
